High-throughput results: PubChem, National Center for Advancing Translational Sciences (NCATS)
Hits are enriched below; roughly 19% of the tested compounds scored in any of these assays.
DT40 TDP1 CPT – DT40-hTDP1 cell growth loss with CPT | actives 12% (n = 420,000) | chicken DT40 Tdp1-/-;hTDP1 cells + 20 nM CPT, ATP luminescence, 48 h | Potency, µM (top dose mostly 46.2 µM), for the others: at the top dose activity change, negative = growth inhibition, most hits filed as inhibitors | AID 686979; note: nearly all actives have a fitted effect of over 55% in size
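Cell growth measured by CellTiter-Glo luminescence after a minimum 48 h, 37 C compound exposure with 20 nM CPT in Tdp1-knockout DT40 cells stably expressing hTDP1, seeded 400/well; qHTS titration format.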
RORg inh – ROR gamma (mouse) transcription inhibition; P51450; Drosophila S2 Gal4-RORgamma UAS-luciferase reporter, 20 h; Potency, µM (top dose mostly 53.6 µM), without a hit: top-dose activity change, negative = inhibition, actives largely listed as inhibitors; actives 5.4% (n = 310,000); AID 2551; note: nearly all actives have a fitted effect of over 60% in size
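Luciferase reporter read in Schneider cells carrying Gal4-RORγ (mouse) and UAS-Photinus luciferase; cells given compound 1 h before 700 uM copper sulfate induction, then incubated 20 h at ambient temperature.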
TDP1 inh – TDP1 (human) enzyme inhibition; recombinant TDP1, AlphaScreen DNA substrate cleavage; Potency, µM (titrated, usually from 130 µM), for inactives: at the top dose activity change, negative = inhibition, actives largely listed as inhibitors; actives 0.28% (n = 350,000); AID 485290; note: nearly all actives have a fitted effect of over 40% in size
Target sequence (Q9NUW8 whole entry, looked up): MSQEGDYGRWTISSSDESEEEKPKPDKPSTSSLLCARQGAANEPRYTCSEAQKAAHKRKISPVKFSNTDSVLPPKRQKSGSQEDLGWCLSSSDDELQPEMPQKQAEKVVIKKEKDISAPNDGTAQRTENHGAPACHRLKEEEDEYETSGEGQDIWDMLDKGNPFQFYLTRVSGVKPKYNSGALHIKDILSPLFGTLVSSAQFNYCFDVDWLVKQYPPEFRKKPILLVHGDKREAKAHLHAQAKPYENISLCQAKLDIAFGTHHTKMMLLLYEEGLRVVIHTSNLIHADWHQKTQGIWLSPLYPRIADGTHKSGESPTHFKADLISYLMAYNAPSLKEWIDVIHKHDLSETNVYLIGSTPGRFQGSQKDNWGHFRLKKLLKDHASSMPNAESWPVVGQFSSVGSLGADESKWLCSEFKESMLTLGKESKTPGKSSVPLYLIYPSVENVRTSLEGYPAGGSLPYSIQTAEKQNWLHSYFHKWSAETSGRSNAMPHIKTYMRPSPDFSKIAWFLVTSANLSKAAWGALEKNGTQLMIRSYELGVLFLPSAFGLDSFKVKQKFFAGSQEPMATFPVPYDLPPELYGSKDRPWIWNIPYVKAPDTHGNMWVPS
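Here, a 5' biotin and 3' phosphotyrosine-FITC DNA oligonucleotide reports Tdp1 activity: intact substrate bridges AlphaScreen beads, while cleavage leaves a 3' phosphate and drops signal. All incubations at room temperature.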
TDP1 cell noCPT – qHTS for Inhibitors of human tyrosyl-DNA phosphodiesterase 1 (TDP1): qHTS in cells in absence of CPT; DT40 Tdp1-/- hTDP1 cells, no CPT, ATP luminescence, 48 h; Potency, µM (highest dose often 46.2 µM), without a hit: at the top dose activity change, negative = growth inhibition, usual class: inhibitors; actives 15% (n = 420,000); AID 686978, 2013; note: nearly all actives have a fitted effect of over 55% in size
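Growth kinetics read by CellTiter-Glo luminescence after ≥48 hr at 37 °C. Cells: DT40 Tdp1-/- stably carrying human TDP1, 400 per well, compound exposure in the absence of CPT (DMSO vehicle).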
VP16 counter – Gal4-VP16 reporter inhibition counter-screen. actives 3.5% (n = 310,000). Drosophila S2 Gal4-VP16 UAS-luciferase, luminescence, 20 h. AID 2546. Potency, µM (doses to about 53.6 µM), for inactives: at the top dose activity, negative = inhibition, usual class: inhibitors;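 note: Gal4-VP16 expression switched on by copper sulfate through the metallothionein promoter; nearly all actives have a fitted effect of over 50% in size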
* hit, by the source's call; ? = inconclusive; . = not tested or not shown; ! = repeats disagree; [ ] = another dose, or the depositor's remark. Calls come from the whole dose curve; as a rule, active = well fitted curve in the direction sought with a large enough effect; inconclusive = small, poorly fitted or top-dose-only effect, or another doubt; inactive = no such curve, though single readings can be large; an effect the other way counts as inactive or inconclusive. % is set by controls: 0 for no effect and ±100 for the full control effect; potency is the fitted concentration of half-maximal effect.

SMILES | DT40 TDP1 CPT | RORg inh | TDP1 inh | TDP1 cell noCPT | VP16 counter
CCN1C(=O)C(=Cc2ccc(C)s2)C(=O)N(CC)C1=S | ? | 33.5% | -5.3% | ? | -3.1%
CN(C)CCOc1ccc(/C(=C(/CCCl)c2ccccc2)c2ccccc2)cc1 | ? | 3.6%[10 µM] | 4.3% | ? | -10.9%
COc1cc(CC2(CCc3ccncc3)C(=O)NC(=O)NC2=O)cc(OC)c1OC | -22.3% | 1.1% | 2.8% | ? | 5.3%
CC(C)(C)c1cc(O)ccc1O | 1.68µM* | 3.55µM*! | 6.4% | 1.19µM* | 3.16µM*
CC(C)n1nc(-c2cc3cc(O)ccc3[nH]2)c2c(N)ncnc21 | 0.0944µM* | . | . | 0.168µM* | .
[O]=[Sb]([OH])([OH])[c]1ccccc1 | 3.5% | . | ? | -6.5% | .
O=C(CSc1nnnn1-c1ccccc1)Nc1ccc(N2CCOCC2)c(Cl)c1 | -28.8% | ? | 7.1% | ? | 2.4%
CC(C)c1ccc(N2C(=O)NC(=O)/C(=C/C=C/c3ccco3)C2=O)cc1 | 5.17µM* | -98.5% | 0.0% | 4.61µM* | 12.6µM*
Cc1ccsc1C(=O)C1CCCN(Cc2cnc(N3CCOCC3)s2)C1 (centres undefined) | 1.1% | 27.4% | . | ? | -11.7%
CCN1CCC2(CCNC2)C1 (centres undefined) | -16.1% | -14.3% | 3.1% | 2.7% | -8.6%
COc1ccc(C(C)=O)cc1CN1CC=C(c2ccccc2)CC1 | ? | -30.4% | 7.5% | ? | 2.1%
CCc1ccc(CN2CCN(Cc3ccc(SC)cc3)CC2)cc1 | ? | -40.8% | -1.2% | 20.6µM* | -9.5%
O=[N+]([O-])c1cccc2c([As](=O)(O)O)cccc12 | 34.9% | 10.6% | 1.3% | -1.3% | -2.8%
Cc1ccc(Cn2c(NCCCn3ccnc3)nc3c2c(=O)n(C)c(=O)n3C)cc1 | ? | 33.0% | 4.8% | ? | -4.1%
CN(C)C(=O)Nc1cccc(C(F)(F)F)c1 | . | 9.5% | 2.0% | . | 2.5%
COC1=CC(=O)O[C@@H](/C=C\c2ccccc2)C1 | . | ? | 9.7%[21 µM] | . | -18.4%[17 µM]
CCOC(=O)[C@]12Cc3cc(OC)ccc3[C@H]1N(C(C)C)C(=O)c1cc(OC)ccc12 | 20.6µM* | . | . | 18.4µM* | .
CNC(=S)N1CC2CC(C1)c1cccc(=O)n1C2 (centres undefined) | -2.4% | -4.4% | 5.8% | 7.1% | -14.9%
CCC(C)(C)n1nnnc1C(c1cccc(C#N)c1)N1CCN(c2cc(C)ccc2C)CC1 (centres undefined) | 16.4µM* | 7.7% | 2.1% | 23.1µM* | -6.6%
CN(c1ccccc1)S(=O)(=O)c1cccc(C(=O)N2CCN(c3ccccn3)CC2)c1 | 18.4µM* | 16.2% | 5.1% | 16.4µM* | -11.0%
CCOC(=O)[C@]12Cc3cc(OC)c(OC)cc3[C@H]1N(Cc1ccccc1)C(=O)c1ccccc12 | ? | . | . | 14.1µM* | .
C=CCn1c(-c2ccc([N+](=O)[O-])cc2)n[nH]c1=S | -7.9% | 11.2µM* | 7.7% | -8.1% | ?
CC(=O)O[C@@H]1/C=C/[C@](C)(O)C[C@@H](C)C/C=C/[C@H]2[C@@H]3O[C@]3(C)[C@@H](C)[C@H]3[C@H](Cc4ccccc4)NC(=O)[C@@]312 | 0.517µM* | . | . | 0.461µM* | .
CCCCCN1C(=O)c2cc(OC)ccc2[C@@]2(C(=O)OCC)Cc3cc(Cl)ccc3[C@@H]12 | 3.26µM* | . | . | 2.91µM* | .
CN1CCC(=O)N(CCN=[N+]=[N-])CC1 | 1.9% | -18.2% | . | 9.8% | -1.5%
SMILES | DT40 TDP1 CPT | RORg inh | TDP1 inh | TDP1 cell noCPT | VP16 counter
O=P(CN1CCN(c2ccccc2)CC1)(N1CCCCC1)N1CCCCC1 | ? | 1.7% | 8.1% | ? | -11.1%
Cn1ncnc2c(=O)n(C)c(=O)nc1-2 | 0.206µM* | 0.0398µM* | 5.8% | 0.291µM* | 0.631µM*
COC(=O)c1cc(Oc2ccc(Cl)cc2Cl)ccc1[N+](=O)[O-] | . | ? | 18.7% | . | 17.3%
Cc1cc(OC(=O)CCNC(=O)OC(C)(C)C)c2c3c(c(=O)oc2c1)CCC3 | ? | ? | -2.1% | 20.6µM* | ?
O=C(COc1ccc(Cl)cc1)Nc1ccc(Cl)cc1C(=O)c1ccccc1 | -6.0% | . | 3.1%[12.3 µM] | -8.9% | .
CC(C)(C)OC(=O)c1c(N)n(Cc2ccco2)c2nc3ccccc3nc12 | ? | -29.9% | 5.2% | ? | 15.0%
Cc1cc(C=C2C(=O)N(C)C(=S)N(C)C2=O)c(C)n1C1CCCC1 | -20.2% | ? | 7.9% | ? | 25.7%
c1ccc(P(c2ccccc2)c2ccccn2)cc1 | 5.17µM* | 21.6% | . | 5.17µM* | -1.9%
C[N+]1(C)CCCCC1COC(=O)C(O)(c1ccccc1)c1ccccc1 (centres undefined) | -3.4% | 27.6% | . | -1.7% | -14.9%
CCCCCCCCCC[N+](C)(C)CCCCCCCCCC | 1.33µM* | 37.8%[10 µM] | 2.1% | 0.944µM* | ?
Cc1cccc(C)c1-n1nnnc1C(c1ccccc1OC(F)(F)F)N1CCC(n2c(=O)[nH]c3ccccc32)CC1 (centres undefined) | 8.2µM* | . | . | 5.8µM* | .
Cc1ccc(C)c(NC(=O)Cn2nc(C)c3nn(-c4ccc(Cl)cc4)c(C)c3c2=O)c1 | 23.1µM* | . | 2.7% | 18.4µM* | .
CC(=O)OC1C(O)C2=C3C4(C)C1C(C)(C)C(=O)CC4C3(O)C(OC(C)=O)C1(CC1C)C2=O (centres undefined) | 5.8µM* | . | . | 7.31µM* | .
CCCC1=Nc2cc(C(=O)NCCc3ccc(OC)cc3OC)ccc2Sc2ccccc21 | 18.4µM* | . | 2.5% | ? | .
O=C1NC(=S)NC(=O)C1=Cc1cccc2cc3ccccc3cc12 | 5.17µM* | -31.2% | -12.7% | 2.59µM* | 6.2%
